SMN2 splice enh – increases expression of the SMN2 splice variant; HEK293 SMN2-luciferase splicing reporter, luminescence, 30-36 h; AID 1458; Potency, µM (titrated, usually from 46.1 µM), most hits filed as activators; hit rate 2.8% among 210,000; further: nearly all actives have a fitted effect of over 55% in size
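HEK293 cells carry an SMN2 […]–luciferase reporter in which exon 7 inclusion puts luciferase in frame. Cells were plated 10-12 h before compound addition, then incubated 30-36 h at 37C. ONE-Glo luminescence was read; sodium butyrate at 4.5 mM final served as control.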
Rab9 promoter act – activates the Rab9 promoter. Huh7 Rab9 promoter-luciferase reporter, luminescence, 24 h. Potency, µM (series often up to 9.22 µM), usual class: activators. hit rate 2.8% among 320,000; further: nearly all actives have a fitted effect of over 60% in size
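Luminescence read-out: Huh7 cells stably expressing Rab9-luciferase, treated 24 h with compound at 37 °C, then lysed with luciferase reagent for 10 min at ambient before reading.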
NPC1 prom act – activates the NPC1 promoter; Huh7 NPC1 promoter luciferase reporter, 24 h; Potency, µM (titrated, usually from 9.22 µM), actives largely listed as activators; hit rate 2.4% among 320,000; AID 485313; further: nearly all actives have a fitted effect of over 60% in size
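Quantitative HTS used a cell-based reporter: Huh7 cells stably bearing the NPC1 promoter upstream of luciferase were treated with compounds for 24 h, and promoter activation was read as luminescence.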
ELG1 genotox – inducers of genotoxicity in HEK293T ELG1-luciferase cells; AID 504466; Potency, µM (titrated, usually from 46 µM), actives largely listed as activators; HEK293T ELG1-luciferase reporter, luminescence, 16 h; hit rate 1.3% among 330,000; further: nearly all actives have a fitted effect of over 60% in size
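HEK293T cells expressing luciferase-tagged ELG1 were exposed to compound or DMSO vehicle for 16 hr at 37 °C and 5% CO2. Luciferase activity was then measured with ONE-Glo after 30 min at room temperature.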
FLuc modulator – inhibits or activates purified firefly luciferase, miR-21 counter-screen; P08659; hit rate 6.9% among 360,000; purified FLuc, Km substrates, luminescence inhibition; Potency, µM (highest dose often 57.5 µM), actives largely listed as inhibitors; AID 588342; further: nearly all actives have a fitted effect of over 55% in size
Target sequence (P08659 whole entry, looked up): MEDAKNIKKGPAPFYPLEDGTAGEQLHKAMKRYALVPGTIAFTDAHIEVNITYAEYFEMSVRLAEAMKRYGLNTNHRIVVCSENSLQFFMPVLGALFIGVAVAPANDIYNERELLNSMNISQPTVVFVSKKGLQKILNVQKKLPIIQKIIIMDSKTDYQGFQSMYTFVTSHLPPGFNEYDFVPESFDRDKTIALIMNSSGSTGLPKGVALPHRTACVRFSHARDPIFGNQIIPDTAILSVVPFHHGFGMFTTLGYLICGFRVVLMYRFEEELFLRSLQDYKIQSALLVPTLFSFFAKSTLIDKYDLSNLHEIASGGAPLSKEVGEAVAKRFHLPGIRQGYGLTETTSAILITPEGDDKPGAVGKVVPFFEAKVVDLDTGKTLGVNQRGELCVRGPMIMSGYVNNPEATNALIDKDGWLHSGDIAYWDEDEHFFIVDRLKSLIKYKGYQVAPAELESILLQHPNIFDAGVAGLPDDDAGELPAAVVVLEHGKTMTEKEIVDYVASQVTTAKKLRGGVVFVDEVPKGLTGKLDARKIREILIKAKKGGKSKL
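Purified P. pyralis luciferase, 10 nM final, with Km-level 10 uM D-luciferin and 10 uM ATP in 50 mM Tris acetate pH 7.5, 10 mM Mg acetate, 0.01% Tween-20, 0.05% BSA; 6-point qHTS titration about 60 µM downward; luminescence read.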
Numbers stand for hits; 0 = inactive; ? = inconclusive; - = not tested or not shown; [ ] = dose if it differs, or a comment. Only some compounds are listed: those with a hit (about 7.4% of all), similar ones and a draw of the others. The call rests on the fitted dose curve; in most records, active means well fitted curve in the direction sought with a large enough effect; inconclusive means small, poorly fitted or top-dose-only effect, or another doubt; inactive means no such curve, though single readings can be large; an effect the other way counts as inactive or inconclusive.

SMILES	SMN2 splice enh	Rab9 promoter act	NPC1 prom act	ELG1 genotox	FLuc modulator
COc1ccc(CCNC(=O)Nc2ccc3c(c2)OCO3)cc1OC	-	0	0	0	0
O=C(O)c1ccccc1C(=O)Nc1ccc(-c2csc(-c3ccccc3)n2)cc1	0	0	0	?	16.9µM
CC(=O)Nc1ccc2oc(-c3cc(F)c(F)cc3Cl)nc2c1	8.9µM	0.4µM	0.32µM	1.8µM	1.9µM
O=C1NC(=Nc2ccccc2)S/C1=C\c1cccn1-c1ccccc1	?	0	0	?	10.7µM
CC(C)CC(=O)N=Nc1c(O)[nH]c2ccccc12	0	?	0	?	0
O=C(Nc1ccc2c(c1)OCO2)OCc1ccccc1	20µM	1.3µM	1.6µM	?	6µM
Cc1ccc(C)c(C(=O)OCC(=O)N(C)c2ccccc2)c1	-	0	0	0	0
CCc1nc2sc3c(c2c(=O)n1N)CCC3	0	0	0	0	0
Clc1c(CSc2nc3ccccc3o2)nc2sccn12	10µM	2µM	1.58µM	5.8µM	9.53µM
Cc1ccc(S(=O)(=O)Nc2ccc3c(c2)OCCO3)cc1C	-	0	0	0	21µM
CC(=O)Nc1ccccc1C(=O)C(=O)Nc1ccccc1	?	?	?	0	0
O=C(CSc1ncnc2c1oc1ccccc12)c1cccs1	0	4µM	2.8µM	?	?
Cc1cc(C(=O)O)ccc1N=Cc1c(O)ccc2ccccc12	-	0	0	0	0.76µM
O=C(/C=C/Nc1cccc(O)c1)c1ccccc1	?	0	?	?	0.17µM
COc1cccc(CNC(=O)c2ccccc2NC(=O)C2=C(C)OCCS2)c1	-	0	0	0	0
Cc1oc(-c2cccc(Cl)c2)nc1CN1CCCC(C(=O)NCc2ccc(F)cc2)C1 (configuration not stated)	0	-	-	-	0
CN(Cc1cn(-c2ccccc2)nc1-c1ccc(F)cc1)C(=O)CCC(=O)O	0	0	0	0	12µM
c1ccc(-c2noc(-c3ccno3)n2)nc1	-	0	0	0	0
Cc1nc2sc(C(=O)Nc3ccccc3)c(N)c2c(C)c1[N+](=O)[O-]	?	4.5µM	3.2µM	7.3µM	?
CN1CCN(C(=O)C2=C[C@@H](c3coc4ccccc4c3=O)C[C@@H](OCCCCO)O2)CC1	-	0	0	0	0
Cc1ccc2nc(C3CCN(C(=O)NCc4ccccc4)CC3)[nH]c2c1	0	0	0	0	17µM
c1ccc(NC2=NCCN2CCC2CCCCC2)cc1	-	0	0	0	0
COc1ccc(-c2csc(NC(=S)NC(=O)c3ccco3)n2)cc1	?	0	0	0	0
CCOC(=O)C(Cc1c[nH]c2ccccc12)NC(=O)COc1ccc(Cl)c(C)c1 (configuration not stated)	0	-	-	-	0
CC1(C)CC(=O)C2=C(C1)Nc1ccccc1NC2	0	0	0	0	0
SMILES	SMN2 splice enh	Rab9 promoter act	NPC1 prom act	ELG1 genotox	FLuc modulator
CCC1=C2CC[C@H]3C(=O)N(c4ccccc4)C(=O)[C@H]3[C@H]2[C@@]2(Cc3ccccc3)C(=NCCc3c[nH]c4ccccc34)OC(=O)N2C1=O	0	-	-	-	-
Cc1ccc(NC(=O)c2sc3ncnc(N(C)C4CCCCC4)c3c2C)cc1	-	-	-	-	0
Oc1ccccc1/C=N/NC(=S)NC1CC2C=CC1C2 (configuration not stated)	-	?	?	?	13µM
O=C1/C(=C/c2ccc(C(=O)O)cc2)CCC/C1=C\c1ccc(C(=O)O)cc1	0	0	0	0	0
O=c1[nH]c(COc2ccc(Cl)cc2Cl)nc2ccccc12	-	2.2µM	2.5µM	9.2µM	1.7µM
COC(=O)N/N=C\c1ccccc1OC/C=C/c1ccccc1	-	0	?	?	17µM
O=C(Nc1cccc(-n2cnnn2)c1)c1ccco1	0	0	0	0	0
CCC(=O)c1ccc(OCC(=O)Nc2nc(-c3cccnc3)cs2)cc1	-	0	0	0	0
COc1ccc(-n2ncc3c(NCCCN4CCOCC4)ncnc32)cc1	0	?	?	9.2µM	11µM
CCOc1ccc(CCNC(=O)CSc2nnnn2-c2ccccc2)cc1OCC	0	-	-	-	0
OCCN1CCN(C(=S)Nc2cccc(C(F)(F)F)c2)CC1	-	0	0	0	0
O=C(N/N=C/c1ccccc1OC(=O)c1ccc2c(c1)OCO2)c1cccc(F)c1	0	0	0	?	0
Cc1cc(C)c(S(=O)(=O)NCC(=O)NCc2ccccn2)c(C)c1	0	0	0	0	0
Cn1cnc([N+](=O)[O-])c1[Se]c1nc(N)nc2c1ncn2[C@@H]1O[C@@H](CO)[C@H](O)[C@@H]1O	0[9.22 µM]	-	-	-	-
O=C(Cn1cc(S(=O)(=O)Cc2cccc(Cl)c2)c2ccccc21)Nc1ccccc1C(F)(F)F	-	-	-	-	0
O=C(N/N=C/c1cc(Br)cs1)c1ccccc1[N+](=O)[O-]	0	0	0	0	0
Nc1cc(Cl)ccc1Oc1ccc2ccccc2c1	0	0	0	?	?
CC1CCCN(C(=O)c2ccc(Br)c(S(=O)(=O)N3CCOCC3)c2)C1 (configuration not stated)	-	0	0	0	0
Cc1ccc(-c2nc3ccccc3s2)cc1NC(=S)NC(=O)c1ccccc1	0	0	0	?	9.5µM
Fc1cc(F)c2nc(N3CCCCC3)sc2c1	?	0	?	?	15µM
O=C(Nc1ccc(Br)cc1)C1CCN(c2cnccn2)CC1	0	0	0	0	0
C/C(=N\NC(=O)COc1ccc(C)cc1C(C)C)c1cc2ccccc2o1	13µM	0	0	0	3.4µM
CCc1cccc(CC)c1NC(=O)COC(=O)CC1c2ccccc2CCN1S(=O)(=O)c1ccccc1 (configuration not stated)	0	0	0	0	0
c1cncc(CNc2cccc(-c3nc4ccccc4[nH]3)c2)c1	0.89µM	2.5µM	2.8µM	?	7.6µM
COc1cccc2sc(Nc3nnc(-c4cccs4)o3)nc12	14µM	1µM	4µM	?	4.8µM
SMILES	SMN2 splice enh	Rab9 promoter act	NPC1 prom act	ELG1 genotox	FLuc modulator
CC(Sc1nnc(NC2CCCCC2)s1)C(=O)Nc1ccc2c(c1)C(=O)c1ccccc1C2=O (configuration not stated)	10µM	?	?	0	?
O=C(NN=C1CCCC1)c1ccc(Br)cc1	-	0	0	0	0
CCCn1c(=N)n(CC(=O)c2cccs2)c2ccccc21	0	0	0	0	0
Cc1cc(N/N=C/c2ccc(F)cc2)nc(NCc2ccccc2)n1	-	0	0	0	10.7µM
COCCOC(=O)CSc1ncccc1-c1nc2cc(C)c(C)cc2[nH]1	16µM	3.5µM	?	?	2.1µM
COc1ccc(C(=O)CSc2ccc(-c3ccccc3)nn2)cc1	0	0	0	0	0
Cc1nc2ccc(C(=O)N/N=C/c3cc([N+](=O)[O-])ccc3O)cc2[nH]1	0	0	0	0	0
Nc1c(C(=O)Nc2ccccc2)sc2ncc([N+](=O)[O-])cc12	-	?	?	0	0
Cc1ccc(NC(=S)NC(=O)C2CCC2)cc1C	-	4µM	1.4µM	?	9.5µM
CCc1ccc(Oc2cc(C)nc(N)n2)cc1	10µM	3.16µM	3.16µM	?	4.26µM
Cn1cc(SCC(=O)N2CCOCC2)c2ccccc21	0	0	0	?	0

Screening results from PubChem.
